The campaign covered roughly 44,000 compounds. Fewer than 10 were called active. Another 2% or so got no clear call; they are omitted. The call rests on the fitted dose curve; in most records, active means well fitted curve in the direction sought with a large enough effect; inconclusive means small, poorly fitted or top-dose-only effect, or another doubt; inactive means no such curve, though single readings can be large or run the other way. Only a sample is shown.

Chain of Galactokinase (Homo sapiens) (P51570 whole entry, looked up): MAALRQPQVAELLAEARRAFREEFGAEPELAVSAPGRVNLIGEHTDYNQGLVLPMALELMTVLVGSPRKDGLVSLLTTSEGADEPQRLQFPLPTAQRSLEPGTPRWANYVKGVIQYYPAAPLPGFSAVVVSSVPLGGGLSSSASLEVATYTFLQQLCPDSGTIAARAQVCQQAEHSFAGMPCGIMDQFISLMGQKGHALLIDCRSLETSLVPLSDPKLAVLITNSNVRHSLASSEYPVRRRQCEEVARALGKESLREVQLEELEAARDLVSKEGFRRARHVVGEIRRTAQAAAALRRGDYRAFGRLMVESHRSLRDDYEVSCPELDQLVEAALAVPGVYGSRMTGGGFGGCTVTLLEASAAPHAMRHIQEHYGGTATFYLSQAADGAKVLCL

This assay has as its target Galactokinase (Homo sapiens) (UniProt P51570). The assay can be described thus: qHTS Assay for Inhibitors of Human Galactokinase (GALK): NCGC Sytravon Library Screen. The settings on record: recombinant GALK, Kinase-Glo ATP luminescence, 1 h; series mostly up to 57.5 µM. The source says: Inherited deficiency of galactose-1-phosphate uridyltransferase (GALT) can result in a potentially lethal disorder called Classic Galactosemia (OMIM 230400). Several lines of evidence indicate that an elevated level of galactose-1-phosphate (gal-1-p), the product of galactokinase (GALK), is a major, if not sole, pathogenic mechanism in patients with classic galactosemia. Therefore, finding inhibitors of GALK is a potential novel therapy for this inherent metabolic disease and is the long term goal of this project. This screen is run against the NCGC Sytravon compound library collection. GALK (provided by Kent Lai) was assayed using ATP and D-(+)-Galactose (Sigma-Aldrich cat# G0750) as substrates. Promega Kinase-Glo Plus technology was used to detect kinase activity. Reactions with and without GALK were used as negative and positive controls together with Protein Tyrosine Phosphatase CD45 inhibitor (EMD Bioscience cat# 540215) which is shown to inhibit GALK activity. Decrease in activity corresponds to inhibition of the enzyme is the desired outcome for this assay. NIH Molecular Libraries Probe Production Network [MLPCN] NIH Chemical Genomics Center [NCGC] Grant: R03 MH085689-01 PI Name: Kent Lai Ph.D., University of Utah
NCGC Assay Protocol Summary: Three uL/well of ATP-buffer solution (35 uM ATP, 20mM HEPES pH8.0, 5 mM MgCl2, 60 mM NaCl, 1 mM DTT, 0.01% BSA final concentration) was dispensed into 1536-well, assay plates (Greiner, solid white medium-binding plates) with Aurora Discovery BioRAPTR Flying Reagent Dispenser (FRD; Beckton-Dickenson). Compound solution (23 nL) was transferred to the assay plate using the Kalypsys 1536-pin tool. One uL/well GALK-galactose solution (5 nM GALK, 100 uM galactose, 20 mM HEPES pH8.0, 5 mM MgCl2, 60 mM NaCl, 1 mM DTT, 0.01% BSA final concentration) was then added using the FRD yielding a total kinase reaction volume of 4 uL/ well. After 1 hour of room temperature incubation, 4 uL Kinase-Glo Plus reagent was added for a final assay volume of 8 uL/ well. Luminescence was detected with the ViewLux plate reader (Perkin Elmer, Waltham, MA) after 10 min incubation using a 1 sec exposure time and 2x binning.
Regarding `O=S(=O)(NCC(c1ccco1)N1CCOCC1)c1cc(F)ccc1F` (configuration not stated), the outcome was inactive.

Regarding `COc1ccc(-c2nc(C)c(CCNC(=O)c3ccc(C(F)(F)F)cc3)s2)cc1OC`, the outcome was inactive.

For `CCOC(=O)c1cccc(NC(=O)C(Cc2ccccc2)NS(=O)(=O)c2cccc3nsnc23)c1` (configuration not stated), the result was inactive.

Take `Cc1ccccc1Nc1nn2c(=O)c3ccc(C(=O)NCCc4ccc(Cl)cc4)cc3nc2s1`: the outcome was inactive.

As to `CCOc1ccc(C(=O)N2CCN(CCc3ccccn3)CC2)cc1`, the outcome was inactive.

Turning to `COc1ccccc1CNCc1ccc(C(=O)O)s1`, the outcome was inactive.

Regarding `COc1ccccc1CNC(=O)c1ccccc1NC(=O)c1nsc2ccccc12`, the result was inactive.

As to `Cc1sc2ncn(CC(=O)N3CCN(c4ccc(F)cc4)CC3)c(=O)c2c1S(=O)(=O)N1CCN(c2ncccn2)CC1`, the result was inactive.

For `COc1ccc(OC)c(NC(=O)/C=C/c2ccc(C)o2)c1`, the result was inactive.

In the case of `Cc1ccc(CNC(=O)CCC(=O)N2Cc3ccccc3Oc3ncccc32)cc1`, the result was inactive.

Regarding `Cc1nn(CC(=O)NCCc2ccccc2)c(=O)c2c1sc1ccccc12`, the outcome was inactive.

In the case of `COc1ccc(OC)c(NC(=O)CN2CCCN(Cc3cc(C)ccc3C)S2(=O)=O)c1`, the result was inactive.

With `O=C(NCCCN1CCN(c2cccc(Cl)c2)CC1)c1nnc(Cc2ccc(F)cc2Cl)o1`, the result was inactive.

For the molecule `CC1=C(c2ccc(C)c(C)c2)S(=O)(=O)NC1=NCc1ccccc1Cl`, the result was inactive.

For the molecule `COc1ccc(S(=O)(=O)NCCc2cc3ccc(C)c(C)c3[nH]c2=O)cc1`, the result was inactive.

`CCc1cccc(C)c1Nc1c(-c2ccc(N(C)C)cc2)nc2ncccn12`: the result was inactive.

In the case of `COc1ccc(NC(=O)Cn2c(=O)n(Cc3ccc(C(=O)NCc4ccccc4Cl)cc3)c(=O)c3ccccc32)cc1`, the outcome was inactive.

On to `CCC(=O)Nc1ccc2nc(SCC(=O)N3CCc4ccccc43)sc2c1`, for which the result was inactive.

With `Cc1ccc(-n2c3nc(=O)[nH]c(=O)c-3cc3c(Cl)cccc32)cc1`, the result was inactive.

For `Cc1ccc(SCC(=O)Nc2ccc3oc(-c4ccccc4C)nc3c2)cc1`, the result was inactive.

With `COc1ccc(NC(=O)CSc2nc3ccccc3n2CC(=O)N2CCCCC2C)cc1` (configuration not stated), the result was inactive.

For the molecule `CCOc1ccc(CCNC(=O)CSc2cc(=O)n(C)c3ccc(Cl)cc23)cc1OCC`, the result was inactive.

Turning to `O=C(Cn1c(=O)n(Cc2ccccc2)c(=O)c2sc3ccccc3c21)Nc1ccccc1F`, the outcome was inactive.

For `Cc1cccc2c(=O)cc(CSc3ccccc3NC(=O)C(C)C)[nH]c12`, the outcome was inactive.

With `COc1cc(OC)c(OC)cc1/C=C/c1nc2cc3ccccc3cc2c(=O)n1-c1ccc(F)c(Cl)c1`, the outcome was inactive.

`Cc1ccc(C(=O)Nc2nc(-c3ccccc3)ns2)cc1`: the outcome was inactive.

`Cc1ccc(C)c(Cn2c(=O)n(CCC(=O)NCc3ccc4c(c3)OCO4)c(=O)c3sccc32)c1`: the result was inactive.

Take `Cc1ccc(CNS(=O)(=O)c2ccc(C(=O)N(C)C)s2)cc1`: the outcome was inactive.

Consider `O=C(NCc1ccc2c(c1)CCN2C(=O)c1ccccc1)Nc1cc(F)ccc1F`, for which the result was inactive.

On to `CN(C(=O)CSc1nc2ccccc2n1Cc1ccccc1C#N)c1ccccc1`, for which the outcome was inactive.

For the molecule `CCCn1c2ccccc2c2cnn(CC(=O)NCC3CCN(Cc4ccc(C)cc4)CC3)c(=O)c21`, the result was inactive.

As for `COc1ccc(-c2noc(CSc3nnc(-c4ccccc4)n3-c3ccc(F)cc3)n2)c(OC)c1`, the outcome was inactive.

With `Cc1nnc(NC(=O)CSc2nc3c([nH]c4ccccc43)c(=O)n2-c2cccc(Cl)c2)s1`, the result was inactive.

As to `CCOc1ccc(CCNC(=O)c2cc3c(=O)n(C)c4ccccc4c3n2C)cc1`, the outcome was inactive.

With `O=C(CSc1nc2c(c(=O)[nH]1)CN(Cc1ccc(F)cc1)CC2)Nc1ccccc1Cl`, the outcome was inactive.

For the molecule `O=C(Cc1ccc(Cl)cc1)NCC(c1cccs1)S(=O)(=O)c1ccc(Cl)cc1` (configuration not stated), the result was inactive.

On to `O=C(Nc1ccc(Br)cc1)c1ccc(Br)c(S(=O)(=O)NCc2ccccc2)c1`, for which the result was inactive.

In the case of `Cc1ccc(-c2cn3c(n2)sc2cc(C(=O)NCc4cccs4)ccc23)c(C)c1`, the result was inactive.

As for `CCc1ccccc1NC(=O)c1ccc(F)c(S(=O)(=O)NC2CCCCCC2)c1`, the result was inactive.

With `CCc1cccc(NC(=O)CSc2nccn2C)c1`, the result was inactive.

For the molecule `COc1ccc(CCNc2ncnc3c2cnn3-c2ccc(C)cc2)cc1`, the result was inactive.

With `Cc1cccc(-c2nc(SCc3ccc(Br)cc3)n3[nH]c(=O)cc3n2)c1`, the result was inactive.

As to `CC(CCCc1ccccc1)NC(=O)c1nn(-c2ccc(Cl)cc2)nc1CO` (configuration not stated), the result was inactive.

`COc1ccc(CNc2nc(-c3ccc(Cl)cc3)cc(C(F)(F)F)n2)cc1`: the result was inactive.

Consider `CCn1cc(CCC(=O)NCc2ccc(F)cc2)c2ccccc21`, for which the result was inactive.

`CCN(c1ccc(Cl)cc1)S(=O)(=O)c1nnc(NC(=O)c2ccco2)s1`: the outcome was inactive.

Regarding `CCc1nn(CC(=O)Nc2cccc(C)c2C)c(=O)c2cc3sccc3n12`, the result was inactive.

On to `Cc1c(Cl)cccc1NC(=O)C1CCCN(C(=O)c2cnn(-c3ccccc3)c2-n2cccc2)C1` (configuration not stated), for which the result was inactive.

On to `CCc1ccccc1OCCSc1nc(-c2cccs2)nc2cc(=O)[nH]n12`, for which the outcome was inactive.

For the molecule `COc1ccc2cc(-c3nc(Cl)c4c5c(sc4n3)CC(C)CC5)c(=O)oc2c1` (configuration not stated), the result was inactive.

Take `Cc1ccc2cccc(NC(=O)C(C)Oc3ccc(C)c(C)c3)c2n1` (configuration not stated): the result was inactive.

For `CCCCc1nn2c(=O)cc(COC(=O)c3ccccc3NC(=O)C(C)(C)C)nc2s1`, the result was inactive.

Turning to `O=C(CSc1nc(=O)[nH]c2c1CCCC2)Nc1cc(C(F)(F)F)ccc1Cl`, the outcome was inactive.

With `CC(NC(=O)c1cc2c(=O)n3ccccc3nc2n(C(C)C)c1=N)c1ccccc1` (configuration not stated), the result was inactive.

For the molecule `COc1ccccc1CNS(=O)(=O)c1cc(Br)cc2c1N(C(C)=O)C(C)C2` (configuration not stated), the result was inactive.

For `Cn1c(=O)cc(OCC(=O)N2CCN(c3ccccc3F)CC2)c2ccccc21`, the outcome was inactive.

For `COc1ccc(CNC(=O)CCc2c(C)nn(-c3ccc(N4CCCC4)nn3)c2C)cc1`, the outcome was inactive.

In the case of `O=S(=O)(NCCS(=O)(=O)N1CCN(c2ccccc2)CC1)c1ccc(Cl)cc1`, the outcome was inactive.

Take `CCCN1CCN(CCCNC(=O)c2ccc3nc(Cc4ccccc4)oc3c2)CC1`: the outcome was inactive.

`CCN(Cc1ccccc1)C(=O)c1cn(-c2cccc(OC)c2)c(=O)c2ccccc12`: the result was inactive.

Regarding `COc1ccc(NS(=O)(=O)c2cc3c4c(c2)CC(=O)N4CCC3)cc1Cl`, the result was inactive.

Take `CC(=O)N1CCCc2ccc(NS(=O)(=O)c3ccc(F)cc3F)cc21`: the result was inactive.

For the origin of these results see PubChem BioAssay AID1347072 (National Center for Advancing Translational Sciences (NCATS), 2019).
